{"source": "PubChem BioAssay AID1476", "about": "(National Center for Advancing Translational Sciences (NCATS), 2009)", "note": "In all, about 200,000 compounds went through this assay and about 4,500 (2.2%) were called active. Not shown: some 12% with an inconclusive outcome. Many of the other results were omitted from the sample, so actives are more common in it than they were. A number with no mark means an inactive call. Calls come from the whole dose curve; as a rule, active = well fitted inhibition curve with a large enough effect; inconclusive = small, poorly fitted or top-dose-only effect, or effect the other way; inactive = flat fitted curve, though single readings scatter. Potency is the fitted concentration of half-maximal effect."}
{"molecular_target": "Cruzipain (Trypanosoma cruzi) (UniProt P25779)", "sequence (P25779 123-467 limits assumed)": "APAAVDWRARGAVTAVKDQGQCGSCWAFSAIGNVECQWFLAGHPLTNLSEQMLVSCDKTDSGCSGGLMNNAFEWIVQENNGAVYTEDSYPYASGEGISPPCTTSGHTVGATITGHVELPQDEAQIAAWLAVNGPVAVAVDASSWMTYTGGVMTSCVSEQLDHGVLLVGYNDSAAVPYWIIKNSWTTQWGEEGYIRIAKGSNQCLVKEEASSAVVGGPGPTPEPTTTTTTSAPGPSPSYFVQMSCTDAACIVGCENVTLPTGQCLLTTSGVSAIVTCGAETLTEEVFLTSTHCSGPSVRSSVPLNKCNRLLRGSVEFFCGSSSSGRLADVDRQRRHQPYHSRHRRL", "experiment": "qHTS Assay for Promiscuous and Specific Inhibitors of Cruzain (without detergent); note: nearly all actives have a fitted effect of over 40% in size;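 for max response, negative = inhibition: plate controls were enzyme without inhibitor for no effect and buffer without enzyme for full effect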", "settings": "purified cruzain, Z-FR-AMC fluorescence, no detergent", "procedure,_shortened": "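Detergent-free condition (0.00005% Triton X-100) in acetate buffer pH 5.5 with DTT. 1.5 nM enzyme and compound were pre-mixed 15 min, then 2 uM Z-FR-AMC substrate added; reaction progress from fluorescence change between first and third reads (60 s).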", "units": {"max response, negative = inhibition": "%"}}
{"compound": "Cc1ccc(NC(=O)Cn2c(=O)n(-c3ccccc3)c(=O)c3c4c(sc32)CCCC4)cc1", "max response, negative = inhibition": -7.31}
{"compound": "COc1ccc(C(=O)Nc2ccccc2C(=O)N/N=C/c2ccccc2OC)cc1", "Potency": "25.1 µM (active)"}
{"compound": "O=C(CSc1ncc(-c2ccccc2)[nH]1)Nc1ccc(F)cc1F", "max response, negative = inhibition": 8.99}
{"compound": "O=C(/C=C/Nc1ccccc1)c1cnc(-c2ccccc2)s1", "Potency": "12.6 µM (active)"}
{"compound": "O=C(NCC12CC3CC(CC(C3)C1)C2)c1cc2nc(-c3ccccc3)cc(C(F)(F)F)n2n1", "max response, negative = inhibition": -1.29}
{"compound": "c1ccc(CSc2nnc(-c3ccco3)n2Cc2ccccc2)cc1", "max response, negative = inhibition": -8.71}
{"compound": "CC(CCCc1ccccc1)NC(=O)c1nn(-c2ccc(Cl)cc2)nc1CO", "note": "(stereo not given)", "max response, negative = inhibition": 4.3}
{"compound": "Cc1cccc(NC(=O)C2CCN(S(=O)(=O)c3c(C)noc3/C=C/c3ccco3)CC2)c1", "max response, negative = inhibition": 2.41}
{"compound": "OCCNc1nc2ccccc2[nH]1", "max response, negative = inhibition": -0.339}
{"compound": "Cc1cc(N2CCN(S(=O)(=O)c3ccc(C)c(C)c3)CC2)c2ccccc2n1", "max response, negative = inhibition": 1.17}
{"compound": "CC(Sc1oc(-c2ccco2)nc1S(=O)(=O)c1ccc(Br)cc1)c1ccccc1", "note": "(stereo not given)", "max response, negative = inhibition": -8.99}
{"compound": "O=C(NCCS(=O)(=O)N1CCN(c2ccc(F)cc2)CC1)c1ccccc1Br", "max response, negative = inhibition": -13}
{"compound": "Cn1nnc2c(N3CCN(c4ccccc4)CC3)ncnc21", "max response, negative = inhibition": -1.23}
{"compound": "Cc1ccccc1CNC(=O)CCCn1nc(C)c2sc3ccccc3c2c1=O", "Potency": "25.1 µM (active)"}
{"compound": "O=C1CCCC2=C1C(c1ccccc1)n1c(s/c(=C/c3cccc(F)c3)c1=O)=N2", "note": "(stereo not given)", "max response, negative = inhibition": -0.66}
{"compound": "Cc1nc2nc(SCC(=O)NCc3ccco3)nn2c(C)c1Cc1ccccc1", "max response, negative = inhibition": -3.94}
{"compound": "CC(C)c1ccc(Cn2c(COc3ccccc3)nc3ccccc32)cc1", "max response, negative = inhibition": -13.5}
{"compound": "O=C(CSc1nc2ccccc2o1)N1CCN(c2ccc(Cl)cc2)CC1", "Potency": "10 µM (active)"}
{"compound": "O=C(CNC(=O)c1ccco1)OCC(=O)c1ccccc1", "max response, negative = inhibition": -5.08}
{"compound": "CCn1cc(CCC(=O)NCc2ccc(F)cc2)c2ccccc21", "max response, negative = inhibition": -13.6}
{"compound": "COc1ccc(OC)c(-n2nnc3c(sc4nc(C)c(Br)c(C)c43)c2=O)c1", "max response, negative = inhibition": 15.9}
{"compound": "CCOc1ccc(CNC(=O)c2cc(-c3ccc(Cl)s3)nc3ccccc23)cc1", "max response, negative = inhibition": -5.14}
{"compound": "CC1CCN(c2nc3ccc(C(=O)N4CCN(c5ccccc5)CC4)cc3s2)CC1", "max response, negative = inhibition": -2.72}
{"compound": "COc1ccccc1CC(=O)Nc1ccc([N+](=O)[O-])cc1OC", "max response, negative = inhibition": -6.07}
{"compound": "C=CCN(CC=C)S(=O)(=O)c1ccc(C(=O)Nc2nc3c(s2)CCc2ccccc2-3)cc1", "Potency": "10 µM (active)"}
{"compound": "Cc1noc(/C=C/c2ccco2)c1S(=O)(=O)N1CCC(C(=O)Nc2ccc(Cl)cn2)CC1", "Potency": "6.31 µM (active)"}
{"compound": "COc1cc2c(cc1OC)C(Nc1ccc(S(N)(=O)=O)cc1)=NC(C)(C)C2", "max response, negative = inhibition": 5.29}
{"compound": "Cc1ccc(-c2ccc(CCC(=O)O)n2-c2ccc(C(N)=O)cc2)cc1", "max response, negative = inhibition": -3.67}
{"compound": "CC1Cc2ccccc2N1C(=O)CSc1nc2ccccc2o1", "note": "(stereo not given)", "max response, negative = inhibition": -7.1}
{"compound": "O=C(CSc1oc(-c2ccco2)nc1S(=O)(=O)c1ccc(Cl)cc1)c1ccccc1", "max response, negative = inhibition": 10.2}
{"compound": "COc1ccc(-c2onc(C)c2C)cc1S(=O)(=O)NCC1CCN(Cc2cccc(F)c2)CC1", "max response, negative = inhibition": 0.417}
{"compound": "Cc1ccccc1CNC(=O)c1ccc(NC(=O)N2CCCCc3ccccc32)cc1", "max response, negative = inhibition": -9.89}
{"compound": "O=C(CN(c1ccc2c(c1)OCCO2)S(=O)(=O)c1ccccc1)Nc1ccc2c(c1)OCO2", "Potency": "12.6 µM (active)"}
{"compound": "O=C(NCCOc1ccccc1)c1ccccc1", "max response, negative = inhibition": -3.94}
{"compound": "O=C1CC(NNc2ccccc2)C(=O)N1c1cccc(Cl)c1", "note": "(stereo not given)", "max response, negative = inhibition": -28.1}
{"compound": "O=C(NNc1c2ccccc2nc2ccccc12)c1cc2ccccc2cc1O", "Potency": "7.94 µM (active)"}
{"compound": "CCC1=Nc2cc(C(=O)NCC(C)c3ccccc3)ccc2Sc2ccc(C)cc21", "note": "(stereo not given)", "Potency": "12.6 µM (active)"}
{"compound": "Cc1ccc(-c2nnc(Nc3ccc(OCC(N)=O)cc3)c3ccccc23)cc1S(=O)(=O)NCC1CCCO1", "note": "(stereo not given)", "max response, negative = inhibition": 7.01}
{"compound": "O=C(Nc1ccc2nc(SCC(=O)N3CCc4ccccc43)sc2c1)c1ccccc1F", "max response, negative = inhibition": -3.59}
{"compound": "Cc1cnc(NC(=O)CSc2nnc(-c3ccc(Cl)cc3Cl)n2N)s1", "max response, negative = inhibition": -2.62}
{"compound": "Cc1cccc(NC(c2cccc(F)c2)c2ccc3ccc(C)nc3c2O)n1", "note": "(stereo not given)", "max response, negative = inhibition": 9.47}
{"compound": "CC(=O)c1ccc(N2CCN(c3nc4c(S(=O)(=O)c5ccccc5)nnn4c4ccc(Cl)cc34)CC2)cc1", "max response, negative = inhibition": 0.808}
{"compound": "CNC(=O)/C(=C\\C=C\\c1ccccc1)NC(=O)c1ccc([N+](=O)[O-])cc1", "max response, negative = inhibition": 1.75}
{"compound": "Cc1[nH]c2ccccc2c1C(c1ccccc1)c1cccs1", "note": "(stereo not given)", "max response, negative = inhibition": 3.04}
{"compound": "CC(C)(C)c1ccc(OCC(=O)N2CCC(c3nc4ccccc4s3)CC2)cc1", "max response, negative = inhibition": -14.4}
{"compound": "CCc1nn(CCCC(=O)NCc2ccccc2OC)c(=O)c2cc3occc3n12", "max response, negative = inhibition": -6.49}
{"compound": "CCCOC(=O)c1c(NC(=O)c2cc3nc(-c4ccc(OC)cc4)cc(C(F)(F)F)n3n2)sc2c1CCCC2", "max response, negative = inhibition": 3.32}
{"compound": "COc1ccc(C(=O)Nc2ncc3c(n2)-c2ccccc2CC3)cc1", "max response, negative = inhibition": -8}
{"compound": "CCOC(=O)c1csc(NC(=O)Nc2cccc(OC)c2)n1", "max response, negative = inhibition": 8.19}
{"compound": "Cc1cc2c(cc1C)N(C(=O)CN1C(=O)c3ccccc3C1=O)C(C)(C)c1ssc(=S)c1-2", "Potency": "2.51 µM (active)"}
{"compound": "COc1ccccc1-c1nnc(C2CCN(C(=O)c3ccc(Cl)cc3)CC2)o1", "max response, negative = inhibition": -7.8}
{"compound": "COc1ccc(Nc2ncc3c(n2)CCN(C(=O)OC(C)(C)C)C3)cc1", "max response, negative = inhibition": -2.11}
{"compound": "CCOC(=O)c1c(NC(=S)NC(=O)/C=C/c2cccs2)sc(C)c1C", "Potency": "10 µM (active)"}
{"compound": "COc1ccc(CCNc2nc3c(-c4cccc(F)c4)nnn3c3ccccc23)cc1OC", "max response, negative = inhibition": 16.6}
{"compound": "CCOC(=O)c1cc2c(=O)n3ccccc3nc2n(CCCOC)c1=NC(=O)C(C)(C)Oc1ccc(Cl)cc1", "max response, negative = inhibition": 4}
